DTT redox prof – compounds producing H2O2 with reducing agent – biochemical, NIH compound library profiling, artefact control for MLSCN library redox annotation, primary screen; DTT-dependent redox cycling H2O2, phenol red/HRP absorbance; 100% = 100 µM peroxide control, 0% = buffer; actives 0.03% (n = 200,000); activation, % at 10 µM; AID 878;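 active = activation of at least 50% relative to the plate's high and low controls in the primary single-dose screen; inactive = activation below 50%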;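 also: compound incubated with DTT at 0.8 mM final as the reducing agent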
LYPLA1 counter – LYPLA1 (human) inhibition in PME1 counter-screen; AID 2174; inhibition, % at 5.9 µM; O75608; recombinant LYPLA1, FP-Rh probe fluorescence polarization; actives 0.16% (n = 320,000);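 active = inhibition above the mean of all tested compounds plus 3 SD, set per campaign, cut at about 14% in these data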;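 also: inhibitors block serine hydrolase probe labeling of LYPLA1 so polarization falls; 0% = enzyme with DMSO and 100% = wells lacking LYPLA1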
Target sequence (O75608 whole entry, looked up): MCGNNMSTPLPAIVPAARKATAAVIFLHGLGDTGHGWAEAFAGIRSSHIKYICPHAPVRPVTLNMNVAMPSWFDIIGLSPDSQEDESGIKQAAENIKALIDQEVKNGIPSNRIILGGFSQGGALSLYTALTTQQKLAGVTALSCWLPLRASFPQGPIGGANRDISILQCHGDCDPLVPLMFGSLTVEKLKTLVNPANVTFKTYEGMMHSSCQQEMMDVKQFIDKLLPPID
LYPLA2 inh – LYPLA2 (human) inhibition in PME1 counter-screen. recombinant LYPLA2, FP-Rh probe fluorescence polarization. actives 0.38% (n = 320,000). inhibition, % at 5.9 µM;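 active = inhibition above the screen-wide mean plus 3 SD, limit set per campaign, cut at about 26% in these data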;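 also: 0% = LYPLA2 with DMSO and 100% = wells lacking LYPLA2 enzyme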
Target sequence (O95372 whole entry, looked up): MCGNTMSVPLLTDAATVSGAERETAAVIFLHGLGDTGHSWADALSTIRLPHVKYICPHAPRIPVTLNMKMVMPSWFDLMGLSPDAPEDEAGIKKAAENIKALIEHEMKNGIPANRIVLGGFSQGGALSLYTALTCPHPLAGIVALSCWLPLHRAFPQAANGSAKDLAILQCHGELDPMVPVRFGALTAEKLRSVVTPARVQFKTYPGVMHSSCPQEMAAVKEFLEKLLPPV
p97 ATPase inh – inhibitors of human p97 ATPase | P55072 | recombinant p97 ATPase, Kinase-Glo ATP luminescence, 3 h | actives 0.42% (n = 220,000) | inhibition, % at 8 µM; in the data active = inhibition above about 15%;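 also: 0% = DMSO vehicle and 100% = wells lacking enzyme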
LYPLA2 conf – LYPLA2 (human) inhibition, confirmation counter-screen; shares compounds with LYPLA2 inh; recombinant LYPLA2, FP-Rh probe fluorescence polarization; inhibition, % at 5.9 µM; actives 72% (n = 1,100);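 active = mean inhibition across replicates above the hit cutoff set in the primary screen, cut at about 26% in these data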;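 also: blocked labeling of the enzyme by serine hydrolase FP-Rh probe lowers polarization; 0% = enzyme with DMSO and 100% = wells lacking LYPLA2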
LYPLA2 gel ABPP – LYPLA2 (human) inhibition, late stage results; shares compounds with LYPLA2 inh; actives 30% (n = 150); rhLYPLA2 in mouse brain proteome, gel ABPP FP-Rh; AID 652029; inhibition, % at 20 µM;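 active = inhibition of LYPLA2 enzyme probe labeling above about 50%, limit read from the data; inactive = inhibition below that limit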;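 also: loss of FP-Rh probe labeling of the LYPLA2 gel band measured as band density; 0% = DMSO only control band and 100% = blank gel background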
Starred values were filed as active, the others as inactive; x = no result shown. The list is not random: actives were taken first. Their share in the collection is about 0.74%.

SMILES	DTT redox prof	LYPLA1 counter	LYPLA2 inh	p97 ATPase inh	LYPLA2 conf	others
CCC(=O)NC(=S)Nc1ccc(N2CCN(C(=O)c3ccc(Cl)cc3)CC2)cc1	0	2	29*	0	36*
NC(=O)C1(N2CCCCC2)CCN(C(=O)CSc2nc3ccccc3s2)CC1	0	4	32*	0	31*
C=CCNC(=O)NC(=O)COC(=O)/C=C/c1cccc([N+](=O)[O-])c1	0	3	9	2	x
O=C(c1ccccc1)N1CCN(C(=S)NCc2ccc3c(c2)OCO3)CC1	0	0	6	5	x
O=C1NC(Cc2ccccc2)c2nc3ccc(Cl)cc3c(=O)n2-c2ccc(Cl)cc21 (centres undefined)	x	-5	26*	x	-11
CC1Cc2c([nH]c3ccccc23)C2c3ccccc3CN12 (centres undefined)	x	-2	-4	x	x
O=C(O)c1ccc(Cn2cnc3scc(-c4ccccc4)c3c2=O)cc1	-1	-1	-3	8	x
COc1ccc(N2CCN(C(=O)COc3ccc(S(=O)(=O)N4CCOCC4)cc3C)CC2)cc1	x	6	28*	x	30*
Cc1nn(-c2ccccc2)c(Cl)c1/C=N/NC(=O)c1ccncc1	x	-2	-5	1	x
Nc1ccccc1C(=O)NCCCN1CCN(c2cccc(Cl)c2)CC1	x	9	30*	x	40*
COc1cccc(OCc2cc(C(=O)N3CCC(c4ccncc4)CC3)no2)c1	x	8	25	x	x
COc1ccc([C@H]2CC(=O)C=C(c3cccc(C#N)c3)C2)cc1	x	12	33*	x	26*
Cc1cnc(C(=O)OCC(=O)c2ccc(C3CCCCC3)cc2)cn1	x	2	20	x	x
CCN(CC)C(=O)c1ccc(COc2ccc(Cl)c(C)c2)o1	x	-1	7	x	x
O=C(C[n+]1cccc(NC(=O)c2ccccc2)c1)c1ccc(NC(=O)c2ccccc2)cc1	-10	0	27*	11	19
COCc1cc(C)nc(Oc2ccccc2)c1C#N	0	0	10	-3	x
CC(=O)c1cccc(OCC(=O)N2CCN(c3ccc(C(F)(F)F)cn3)CC2)c1	0	5	58*	2	57*	LYPLA2 gel ABPP=45
NC(=O)CC(NC(=O)c1ccccc1)c1ccc(N2CCN(c3ccc(F)cc3)CC2)c([N+](=O)[O-])c1 (centres undefined)	x	-4	27*	x	33*
CCOC(=O)c1[nH]c2ccc(OC)cc2c1NC(=O)CCN1CCC(C)CC1	0	-2	2	-4	x
COc1cc(CNCCc2ccccc2)ccc1OCc1ccc(Cl)nc1	0	4	21	-4	x
O=C(COC(=O)CSc1ccc([N+](=O)[O-])cc1)NCCC1=CCCCC1	x	-4	10	x	x
COc1cc(/C=C2/SC(=S)N(CC(=O)Nc3cccnc3)C2=O)cc(OC)c1OC	0	-6	2	-1	x
Cc1ccc(-n2cnn(-c3ccc([N+](=O)[O-])cc3[N+](=O)[O-])c2=O)cc1	x	2	55*	x	56*	LYPLA2 gel ABPP=46
O=C(O)c1cccc(N2C(=O)c3ccc(C(=O)c4cccc([N+](=O)[O-])c4)cc3C2=O)c1	x	4	45*	2	58*	LYPLA2 gel ABPP=45
COc1ccccc1C(=O)C1CCCN(C(=O)c2ccc3c(c2)OCCO3)C1 (centres undefined)	0	6	43*	1	5
SMILES	DTT redox prof	LYPLA1 counter	LYPLA2 inh	p97 ATPase inh	LYPLA2 conf	others
O=C(NCCS(=O)(=O)N1CCN(c2cccc(Cl)c2)CC1)c1ccc2c(c1)OCO2	x	-1	47*	x	56*	LYPLA2 gel ABPP=20
CCOc1ccccc1C(=O)NCC(=O)N1CCN(Cc2ccc3c(c2)OCO3)CC1	x	7	62*	x	57*	LYPLA2 gel ABPP=39
Cc1cccnc1NC(=O)C(c1ccccc1)c1ccccc1	x	0	27*	x	-1
COc1ccc(C2NS(=O)(=O)N=C2N)cc1 (centres undefined)	0	4	32*	7	-7
O=c1cc(Cl)c(-c2ccccc2)nn1Cc1ccc(Cl)cc1	x	0	26*	x	35*
O=C(O)COc1ccc(=O)n(-c2ccccc2)n1	0	-1	5	-3	x
COc1cc2[nH]c(C(=O)N3CCC(Cc4ccccc4)CC3)cc2c(OC)c1OC	x	-3	33*	x	20
CC(=O)Oc1ccc2c(=O)c(/C=N/c3cc(=O)[nH]c(=S)[nH]3)coc2c1	x	-2	3	-2	x
Nc1cccc2c1C(=O)N(C(=O)/C=C/c1cccc(F)c1)C2=O	0	-5	3	2	x
COc1ccc(-c2ccc(=O)n(Cc3ccc([N+](=O)[O-])cc3)n2)cc1	-1	-3	29*	-5	30*
COc1ccc(C(=O)CCC(=O)N2CCN(c3ccc([N+](=O)[O-])cc3)CC2)cc1	x	0	29*	x	19
Cn1nnc2cc(C(=O)N3CCN(c4ccccn4)CC3)ccc21	x	0	2	x	x
C1CC(CN2CCOCC2)CN(Cc2nc(CC3CC3)no2)C1 (centres undefined)	0	0	4	8	x
COc1ccc(C(=O)NC(=S)Nc2ccc(CN3CCOCC3)cc2)cc1	x	4	10	-3	x
COc1ccc(C(=O)Nc2ccc(NC(=O)c3ccco3)cc2)cc1	x	-7	-18	x	x
CCCOc1ccccc1NC(=O)Nc1ccccc1Cl	-1	-3	-1	-2	x
Cc1ccc(C)c(NC(=S)N(Cc2ccc(Cl)cc2)Cc2ccc(C(=O)O)cc2)c1	-1	-7	-8	1	x
Cc1ccc(NC(=O)c2ccc3c(SCC(=O)O)c4c(nc3c2)CCCC4)c(Br)c1	x	2	0	x	x
COc1ccc(N2CCN(C(=O)COC(=O)c3ccc(-n4nc(C)cc4C)cc3)CC2)cc1	x	7	43*	x	40*
Cc1ccc(C(=O)Nc2ccc3c(c2)C(=O)N(CC2CCCO2)C3=O)cc1 (centres undefined)	x	-1	-3	x	x
O=C(CCCC(=O)N1CCN(c2ccc([N+](=O)[O-])cc2)CC1)c1ccccc1	0	9	34*	0	33*
COc1cc(/C=C2\SC(=O)N(CC(=O)Nc3ccccc3F)C2=O)cc(Cl)c1O	x	1	51*	x	61*
O=C(c1cc(-c2cccs2)on1)N1CCN(c2ccc(F)cc2)CC1	2	6	28*	-1	27*
CCOc1ccc(C(=O)NCC(=O)NCC(c2ccc(OC)cc2)N2CCOCC2)cc1OCC (centres undefined)	x	1	1	x	x
